# Rows were chosen to be rich in hits. Some 2.1% of all compounds tested hit in one or more screens of this group.
# HNF4A DNA FP – change in binding of human HNF4 alpha to DNA; AID 1224865; actives 0.3% (n = 360,000); activity change, % at 10 µM; HNF4a-FITC DNA binding, fluorescence polarization, 1 h; in the data active = activity change above about 30%, passing the limit was not always enough
# Target sequence (P41235 whole entry, looked up): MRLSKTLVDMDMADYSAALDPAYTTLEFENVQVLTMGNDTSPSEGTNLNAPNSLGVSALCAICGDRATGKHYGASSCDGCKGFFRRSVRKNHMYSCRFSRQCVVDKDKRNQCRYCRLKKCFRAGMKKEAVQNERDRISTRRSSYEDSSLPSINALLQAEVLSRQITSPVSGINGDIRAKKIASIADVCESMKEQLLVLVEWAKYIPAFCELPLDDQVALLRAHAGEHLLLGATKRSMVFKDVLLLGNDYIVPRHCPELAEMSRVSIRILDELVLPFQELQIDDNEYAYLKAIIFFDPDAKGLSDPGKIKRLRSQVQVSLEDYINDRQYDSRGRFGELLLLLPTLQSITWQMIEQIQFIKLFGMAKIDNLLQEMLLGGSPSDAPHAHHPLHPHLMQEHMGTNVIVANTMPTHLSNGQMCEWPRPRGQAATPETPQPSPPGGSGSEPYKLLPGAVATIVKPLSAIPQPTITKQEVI
# Rpn11 inh – inhibitors of human proteasome Rpn11. O00487. human 26S proteasome, Ub4-pepOG fluorescence polarization; 20S core pre-blocked with epoxomicin. inhibition, % at 20 µM. actives 0.59% (n = 360,000). AID 588493;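 active = inhibition at 20 µM, scaled to each plate's controls, above about 33%, limit read from the data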
# TPT1 inh – inhibitors of Candida albicans tRNA 2'-phosphotransferase TPT1 | recombinant caTPT1, FP RNA substrate dephosphorylation | inhibition, % at 5 µM | actives 0.81% (n = 300,000) | AID 1962;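 active = inhibition above the mean of all tested compounds plus 3 SD, set per screening campaign, cut at about 24% in these data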;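 note: plate controls were DMSO alone for no effect and ferristatin control at 100 nM for full effect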
# Myeloid diff 2 – myeloid differentiation induction. ER-HoxA9 myeloid progenitors, lysozyme-GFP differentiation, flow cytometry. calls only at 10 µM. actives 1% (n = 360,000);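 active = normalized GFP-positive differentiation at or above the plate's own cutoff, the solvent-only control mean plus 3 SD; inconclusive = no clear call, values can overlap the other calls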;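 note: cells exposed to compound for four days before flow analysis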
# TPT1 inh confirm – confirmation of Candida albicans TPT1 inhibitors. shares compounds with TPT1 inh. recombinant caTPT1, fluorescence polarization, RNase T1 coupled. inhibition, % at 5 µM. actives 74% (n = 2,400). AID 2149;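 active = inhibition above the primary screen limit, the mean inhibition of all tested compounds plus 3 SD, cut at about 25% in these data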
# RNase T1 inh – blocks Aspergillus oryzae RNase T1, a TPT1 counter-screen | shares compounds with TPT1 inh | RNase T1 cleavage, fluorescence polarization, 1536-well | inhibition, % at 5 µM | actives 83% (n = 2,400) | AID 2153;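 active = inhibition above the solvent-only control well mean plus 3 SD, limit set per screening run, cut at about 23% in these data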;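 note: plate controls were DMSO wells with enzyme for no effect and wells without RNase T1 for full effect; inhibitors block cleavage so intact labeled substrate keeps polarization high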
# Target sequence (P00651 whole entry, looked up): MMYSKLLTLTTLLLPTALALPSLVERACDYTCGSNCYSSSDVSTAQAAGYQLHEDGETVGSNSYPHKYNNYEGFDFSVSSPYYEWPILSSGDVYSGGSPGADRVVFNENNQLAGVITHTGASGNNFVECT
# Numbers without * were called inactive; i = inactive; ? = inconclusive; nt = no result given; + = active, no number.
SMILES,HNF4A DNA FP,Rpn11 inh,TPT1 inh,Myeloid diff 2,TPT1 inh confirm,RNase T1 inh
O=C1CC(NC(=O)c2ccc(Cl)cc2)C(=O)N1 (configuration not stated),-2,5,133*,i,11,21
COc1ccc(N2CCN(C(=O)COC(=O)c3ccc(-n4nc(C)cc4C)cc3)CC2)cc1,0,-4,nt,i,nt,nt
CCOc1ccccc1NC(=O)CSc1nnc(-c2ccccc2Cl)n1Cc1ccco1,2,7,-4,i,nt,nt
NC(=O)C1CCN(C(=O)c2ccc3c(c2)S(=O)(=O)c2ccccc2C3=O)CC1,-3,0,-4,i,nt,nt
Cn1c(C(=O)N2CCCC2)cc2c(=O)n(C)c3ccccc3c21,0,-6,nt,i,nt,nt
Cc1cc(/C=C2\SC(=S)NC2=O)c(C)n1C1CC1,56*,nt,74*,i,107*,117*
CCN(CC)c1ccc(N=Cc2ccc(N(CC)CC)cc2O)cc1,167,nt,63*,i,120*,121*
CCn1c(SCc2nc3sc(C(=O)O)c(C)c3c(=O)[nH]2)nc2ccccc21,-1,30,31*,nt,24*,27*
COCCN1Cc2cccc(C(=O)Nc3ccc(C)cc3)c2C1=O,1,-4,-5,i,nt,nt
COC(=O)CSc1nc(N)c2c3c(sc2n1)C(c1ccccc1)SC(c1ccccc1)C3 (configuration not stated),25,nt,72*,nt,22,31*
COc1ccc(/C=C2/SC(c3ccc(C)cc3)=NC2=O)cc1OC,101,nt,112*,i,80*,85*
CC1=C(C(=O)N2CCOCC2)CC(CC(=O)NC2CCCC2)C(=O)N1Cc1ccccc1 (configuration not stated),-5,-3,nt,i,nt,nt
CCCn1c(=N)n(CC(=O)c2ccc([N+](=O)[O-])cc2)c2ccccc21,-2,0,5,i,nt,nt
CCOC(=O)c1sc2nc(C)nc(SCC(=O)NC(C)CCc3ccccc3)c2c1C (configuration not stated),17,32,25*,i,41*,51*
CCN(CC)c1ccc(C=Nc2ccc(N(C)C)cc2)c(O)c1,104,nt,6,i,nt,nt
Cc1cccc(CN2C(=O)N/C(=C/c3ccc(C)s3)C2=O)c1,35*,nt,98*,+,87*,95*
CCOC(=O)C1=C(C)N=c2s/c(=C/c3ccco3)c(=O)n2C1c1cccc(OC)c1 (configuration not stated),nt,nt,31*,nt,25*,35*
COc1cccc(N(C(=O)Cn2nnc(-c3ccc(Cl)cc3)n2)C(C(=O)NCC2CCCO2)c2ccc(C)cc2)c1 (configuration not stated),0,2,1,i,nt,nt
CCN1C(=O)[C@H]2[C@@H](c3ccc(C(F)(F)F)cc3)N[C@]3(CCCN(Cc4ccccc4)C3=O)[C@H]2C1=O,2,-10,nt,i,nt,nt
CCN(CC)CCCNC(=O)c1cc2c(-c3cccc(OC)c3)nn(C)c2s1,3,-7,37*,i,4,5
CCCCCCc1cc2cc(-c3nnc(-c4ccccc4O)o3)c(=O)oc2cc1O,-98,nt,121*,+,114*,113*
Nc1nc(SCC(=O)Nc2ccc3c(c2)OCO3)n[nH]1,-1,1,41*,i,2,3
Cc1ccc(C2CC(c3cccs3)=NN2C(=O)CSC2=NCCS2)cc1 (configuration not stated),0,4,2,i,nt,nt
CCN(CC)c1ccc(C=C2C(=O)OC3(CCCCC3)OC2=O)cc1,10,nt,101*,i,166*,156*
COc1cccc(CN2C(=O)C3CCCN3c3ccc(S(=O)(=O)N4CCOCC4)cc32)c1 (configuration not stated),nt,nt,12,nt,nt,nt
SMILES,HNF4A DNA FP,Rpn11 inh,TPT1 inh,Myeloid diff 2,TPT1 inh confirm,RNase T1 inh
O=C1C(Cl)=C(Nc2ccccc2O)C(=O)N1CCc1ccccc1,13,nt,5,i,nt,nt
O=C(O)c1cccc(-c2ccc(/C=N/Nc3ccc([N+](=O)[O-])cc3)o2)c1,124,nt,124*,i,126*,120*
CCCCCCc1cc2cc(-c3nnc(-c4ccccc4OC)o3)c(=O)oc2cc1O,88,nt,97*,+,97*,114*
COc1cc(/C=C2/C(=O)ON=C2C)cc(Cl)c1O,1,24,42*,i,101*,113*
CCOc1ccc(C2C(C#N)=C(N)SC(N)=C2C#N)c(OCC)c1,137,nt,150*,i,22,32*
Cc1nc(NC(=O)CN2CCN(c3cccc(Cl)c3)CC2)sc1C(=O)N(C)C,-1,-6,0,i,nt,nt
Cc1ncc(CSc2nc3ccccc3[nH]2)c(N)n1,3,0,0,i,nt,nt
O=C(O)c1cc(O)c2c(c1)[C@@H]([C@H]1c3cc(C(=O)O)cc(O)c3C(=O)c3c(O[C@@H]4O[C@H](CO)[C@@H](O)[C@H](O)[C@H]4O)cccc31)c1cccc(OC3O[C@H](CO)[C@@H](O)[C@H](O)[C@H]3O)c1C2=O (some centres not stated),-87,34,77*,i,84*,6
C(=N\NC1=Nc2cccc3cccc1c23)/c1ccccc1,26,-76,26*,i,42*,58*
O=C1/C(=C/C=C/c2ccco2)SC(=S)N1NS(=O)(=O)c1ccccc1,-58,nt,85*,i,67*,34*
COc1cccc(-c2cccc(-c3nc(C(=O)NCc4ccc5c(c4)OCO5)cc4c3[C@H](CCO)N(S(=O)C(C)(C)C)C4)c2)c1 (some centres not stated),12,7,nt,i,nt,nt
O=C1CCCN1c1ccc(C(=O)N(Cc2nnc(-c3ccc(Cl)cc3)o2)C2CC2)cc1,2,2,1,i,nt,nt
O=C(NC12CC3CC(CC(C3)C1)C2)N1CCN(C(=O)C2CCCO2)CC1 (configuration not stated),0,2,-2,i,nt,nt
Cn1c(O)c(/C=N/NC(=O)c2cc3ccccc3cc2O)c2ccccc21,62,nt,122*,i,127*,125*
O=C(O)C=C(Br)Br,0,-9,-3,i,nt,nt
O=C(C[n+]1cccc2ccccc21)c1ccc(Cl)cc1,-3,nt,13,i,nt,nt
CC(=O)Nc1ccc(S(=O)(=O)Nc2nc3ccccc3nc2Nc2ccc3ccccc3c2)cc1,27,nt,29*,i,13,24*
O=C(NCCCCc1ccccc1)C12CN(Cc3ccccc3)CC1C(c1cccc([N+](=O)[O-])c1)=NO2 (configuration not stated),2,-7,-1,i,nt,nt
O=C(CCc1nc2ccccc2c(=O)[nH]1)N1CCN(c2ccccc2Cl)CC1,-1,6,nt,i,nt,nt
COCc1cc(N2CCCC2)nc(-c2ccccc2)n1,-2,-1,4,i,nt,nt
COc1ccc(/C=C(\C#N)C(=O)Nc2cc(S(=O)(=O)N3CCOCC3)ccc2N2CCCC2)cc1,0,14,-3,i,nt,nt
Fc1ccc(Oc2nccc(-c3ccc(Cl)cc3)n2)cc1,2,1,-4,i,nt,nt
O=C(O)CCC(=O)NNC(=O)c1cccs1,0,-5,5,i,nt,nt
Cc1cc2c(SCC(=O)Nc3cccc(O)c3)ncnc2s1,-20,36,nt,+,nt,nt
CCN(CC)S(=O)(=O)c1cccc(C(=O)N/N=C/c2ccc(O)c(O)c2O)c1,3,5,10,i,nt,nt
NS(=O)(=O)c1ccc(CCNc2ncnc3sccc23)cc1,2,9,8,i,nt,nt
CCCSc1nnc(NC(=O)c2ccco2)s1,-7,4,2,i,nt,nt

# Screens (PubChem BioAssay)
